Data taken from PubChem BioAssay.
Calls of active or inactive are those of the source.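 How the source made its calls: active means compound raises GLP1 secretion from the human gut endocrine cells, with no numeric limit stated; inactive means the rest.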

Test: GLP1 release stimulators, primary, NCI-H716, NPC library (AID 1117341); further: reference of the scale not given here
Settings: NCI-H716 cells, at 10 µM, stronger effect = higher value

Row | Structure (SMILES) | GLP1 secretion stimulation
1 | Cc1cc2c(OCC(CNC(C)(C)C)OC(=O)c3ccccc3)cccc2[nH]1 (stereo not given) | 8.9% (inactive)
2 | CC(CNC1CCCCC1)OC(=O)c1ccccc1 (stereo not given) | 3.9% (inactive)
3 | C[C@]12CC[C@H]3[C@@H](CCC4=CC(=O)CC[C@@]43C)[C@@H]1CC[C@@H]2C(=O)CO | 2.7% (inactive)
4 | CCc1cccc(CC)c1NC(=O)CN(CC(=O)O)CC(=O)O | -0.1% (inactive)
5 | CCC(=O)c1ccc(O)cc1 | -2.3% (inactive)
6 | FCOC(C(F)(F)F)C(F)(F)F | -1.9% (inactive)
7 | COc1ccccc1Oc1c(NS(=O)(=O)c2ccc(C(C)(C)C)cc2)nc(-c2ncccn2)nc1OCCO | 0.2% (inactive)
8 | CCC(C)(CN(C)C)OC(=O)c1ccccc1 (stereo not given) | -1.9% (inactive)
9 | OC[C@@H](O)[C@@H](O[C@@H]1O[C@H](CO)[C@H](O)[C@H](O)[C@H]1O)[C@H](O)[C@@H](O)CO | -0.5% (inactive)
10 | CC1(C)CC1C(=O)NC(=CCCCCSCC(N)C(=O)O)C(=O)O (stereo not given) | -4.3% (inactive)
11 | C/C(=C(\CCOP(=O)(O)O)SC(=O)c1ccccc1)N(C=O)Cc1cnc(C)nc1N | -2.7% (inactive)
12 | CC[N+](C)(CC)CCOC(=O)C1c2ccccc2Oc2ccccc21 | -4.5% (inactive)
13 | CN1CCN(CCCN2c3ccccc3Sc3ccc(S(=O)(=O)N(C)C)cc32)CC1 | -2.9% (inactive)
14 | O=C(O)CCc1nc2ccccc2[nH]1 | 3.5% (inactive)
15 | OC(CCCN1CCCCC1)(c1ccccc1)c1ccccc1 | -3.3% (inactive)
16 | NS(=O)(=O)c1cc(C(=O)O)cc(N2CCCC2)c1Oc1ccccc1 | 1.1% (inactive)
17 | CN(CCCCCCCCCCN(C)C(=O)Oc1cccc([N+](C)(C)C)c1)C(=O)Oc1cccc([N+](C)(C)C)c1 | -4.4% (inactive)
18 | CC(C(=O)O)c1ccc(C(=O)c2ccccc2)s1 (stereo not given) | -4.7% (inactive)
19 | CN1CCCN(C(c2ccccc2)c2ccc(Cl)cc2)CC1 (stereo not given) | 13.9% (inactive)
20 | O=C1CC[C@@H](C(=O)O)N1 | -0.7% (inactive)

Row | Structure (SMILES) | GLP1 secretion stimulation
21 | CCOC(=O)Nc1ccc2c(c1)N(C(=O)CCN1CCOCC1)c1ccccc1S2 | -2.4% (inactive)
22 | COc1ccc(-c2cc(=S)ss2)cc1 | -6.2% (inactive)
23 | CN1CCN(C2=Nc3ccccc3Sc3ccc(Cl)cc32)CC1 | 19% (inactive)
24 | CCCNC(C)C(=O)Nc1c(C)csc1C(=O)OC (stereo not given) | -3.4% (inactive)
25 | O=C(O)Cc1sc(-c2ccccc2)nc1-c1ccc(Cl)cc1 | -0.5% (inactive)
26 | NS(=O)(=O)c1cc2c(cc1Cl)NC(CC1CCCC1)NS2(=O)=O (stereo not given) | 3.4% (inactive)
27 | O=C(O)c1ccc[n+]([O-])c1 | 0% (inactive)
28 | CN(C)CCn1nnnc1SCC1=C(C(=O)O)N2C(=O)[C@@H](NC(=O)Cc3csc(N)n3)[C@H]2SC1 | -3% (inactive)
29 | CC(C)(C)C(=O)OCOC(=O)[C@@H]1N2C(=O)[C@@H](NC(=O)[C@H](N)c3ccccc3)[C@H]2SC1(C)C | 2.6% (inactive)
30 | COCC(=O)Nc1c(I)c(C(=O)NCC(O)CO)c(I)c(C(=O)N(C)CC(O)CO)c1I (stereo not given) | -1.2% (inactive)
31 | C1CCN2C[C@@H]3C[C@@H](CN4CCCC[C@@H]34)[C@H]2C1 | 1.2% (inactive)
32 | Cc1c(-c2ccccc2)oc2c(C(=O)OCCN3CCCCC3)cccc2c1=O | -5.1% (inactive)
33 | CCCCN1C[C@H](O)[C@@H](O)[C@H](O)[C@H]1CO | -0.1% (inactive)
34 | NC(=O)OCC(O)COc1ccc(Cl)cc1 (stereo not given) | -0.6% (inactive)
35 | CCCCc1cc2ccccc2c(OCCN(C)C)n1 | 3.1% (inactive)
36 | O=C1[O][Bi][O]c2ccccc21 | 1.9% (inactive)
37 | C[N+]1(C)CCC(=C(c2ccccc2)c2ccccc2)CC1 | 0% (inactive)
38 | CC(C)NC[C@@H](O)COc1ccc(CC(N)=O)cc1 | 3.3% (inactive)
39 | OCc1ccccn1 | -2.9% (inactive)
40 | CN1CCCC(CC2c3ccccc3Sc3ccccc32)C1 (stereo not given) | 20% (active)
